Bioassay records: PubChem BioAssay, National Center for Advancing Translational Sciences (NCATS)
Only some compounds are listed: those with a hit (about 3% of all), similar ones and a draw of the others.
LmPK inhibitor = blocks Leishmania mexicana pyruvate kinase activity; purified LmPK, Kinase-Glo ATP luminescence, 1 h; Potency, µM (series often up to 57.5 µM), for inactives: top-dose activity change, negative = inhibition, actives largely listed as inhibitors; 290,000 tested, 0.37% active
Target sequence (Q27686 whole entry, looked up): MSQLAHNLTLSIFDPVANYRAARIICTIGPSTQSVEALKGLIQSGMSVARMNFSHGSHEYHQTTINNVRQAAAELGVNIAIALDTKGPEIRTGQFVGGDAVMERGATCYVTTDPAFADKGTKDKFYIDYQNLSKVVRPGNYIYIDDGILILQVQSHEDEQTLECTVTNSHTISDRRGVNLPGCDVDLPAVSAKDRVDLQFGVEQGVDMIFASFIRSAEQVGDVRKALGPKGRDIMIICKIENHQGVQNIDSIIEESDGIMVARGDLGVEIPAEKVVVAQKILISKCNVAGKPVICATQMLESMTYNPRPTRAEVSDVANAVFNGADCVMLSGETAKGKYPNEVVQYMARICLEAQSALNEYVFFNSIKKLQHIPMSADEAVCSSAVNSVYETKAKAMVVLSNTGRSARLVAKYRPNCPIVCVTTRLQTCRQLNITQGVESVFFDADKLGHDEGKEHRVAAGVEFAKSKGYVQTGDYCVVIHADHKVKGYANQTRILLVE
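Pyruvate kinase activity monitored as ATP production (luciferase luminescence). Conditions: 0.1 nM enzyme, 0.5 mM PEP, 0.1 mM ADP, 1 h, RT; normalized against uninhibited and no-enzyme wells.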
Tb PYK inh = T. brucei pyruvate kinase inhibition; 410,000 tested, 0.12% active; TbPYK enzyme, Kinase-Glo Plus ATP luminescence, 45 min; AID 624173; Potency, µM (top dose mostly 76.8 µM), for the others: top-dose activity, negative = inhibition, hits mostly inhibitors; further: nearly all actives have a fitted effect of over 50% in size
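Glycolytic pyruvate kinase of T. brucei was incubated with substrate, test compound and 130 uM ADP for 45 minutes at room temperature. Luminescent Kinase-Glo Plus signal was measured after 10 minutes.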
RE007 growth inh = less growth of the S. pombe RE007 Vpr strain | Potency, µM (top dose mostly 92.2 µM), for inactives: top-dose activity change, negative = less growth, hits mostly inhibitors | S. pombe RE007 Vpr strain, BacTiter-Glo ATP luminescence, 24 h | 360,000 tested, 0.21% active; active means well fitted falling curve with a large enough effect; inconclusive means small, poorly fitted or top-dose-only effect; inactive means no such curve, though single readings can be large or run the other way; further: nearly all actives have a fitted effect of over 50% in size
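Fission yeast RE007 carrying one integrated HIV-1 vpr copy, seeded at OD 0.01 in PMG+AL medium with 23 nL pinned compound. Grown 24 h at 30 degrees; viability read by BacTiter-Glo luminescence after 5 min.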
Sm TGR inh = blocks Schistosoma mansoni thioredoxin glutathione reductase; Q962Y6; purified TGR, DTNB reduction, TNB absorbance 405 nm; Potency, µM (doses to about 114 µM), for inactives: top-dose activity change, negative = inhibition, usual class: inhibitors; 360,000 tested, 3% active; AID 485364; further: nearly all actives have a fitted effect of over 60% in size
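TGR 20 nM + NADPH 100 uM (dispensed conc.), cpd preinc 15 min RT; start with NADPH (500 uM addition) then DTNB (15 mM addition). Kinetic TNB absorbance, 405 nm filter. Four-parameter Hill fit across titration.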
* marks the source's active call; other numbers are inactive results; ? = inconclusive; . = no result given; [ ] = dose if it differs, or a comment. Unless noted, the call rests on the fitted dose curve; in most records, active means well fitted curve in the direction sought with a large enough effect; inconclusive means small, poorly fitted or top-dose-only effect, or another doubt; inactive means no such curve, though single readings can be large; an effect the other way counts as inactive or inconclusive. On the % scale 0 is the no-effect control and ±100 the full control effect; potency means the concentration at half of the fitted maximal effect.

SMILES | LmPK inhibitor | Tb PYK inh | RE007 growth inh | Sm TGR inh
CCC1CCCCN1S(=O)(=O)c1ccc(NC(=O)c2cc(=O)c3c(C)cc(C)cc3o2)cc1 (stereo not given) | . | -1.3% | . | 15.5%
Cc1cc(-c2ccccc2)[nH]c(=O)c1C#N | 1.2% | 4.0% | 5.4% | -2.2%
CCOc1ccc(/C=N/NC(=O)c2[nH]ncc2Br)c(O)c1 | 7.94µM* | ? | ? | .
O=C(O)CSc1cc(NS(=O)(=O)c2cccc([N+](=O)[O-])c2)c2ccccc2c1O | 14.1µM* | ? | -13.9% | 1.78µM*
CCc1ccccc1S(=O)(=O)Cc1ccc(C(=O)NCCc2ccc(Cl)cc2)o1 | . | -2.3% | . | -7.2%
COc1ccc(C(=O)NCCn2cc(SCc3c(F)cccc3Cl)c3ccccc32)cc1 | . | 0.5% | . | 1.0%
Cc1ccc(C(=O)NC(=S)NCC2CCCO2)cc1Br (stereo not given) | -4.0% | -17.0% | ? | 56.2µM*
COc1ccc2[nH]c3c(c2c1)CCNC3C (stereo not given) | 0.6% | 3.1% | 0.1% | -24.9%
c1coc(-c2nn3c(-c4ccco4)nnc3s2)c1 | 10.4% | -8.7% | 1.7% | 14.1µM*
S=c1[nH]nc(COc2ccc(Cl)cc2)n1-c1ccccc1 | ? | 8.91µM* | 5.8% | -16.5%
O=C(Nc1ccccc1C(=O)Nc1ccccc1)c1ccccc1Br | . | -4.8% | 3.8% | .
O=c1/c(=C/c2ccco2)sc2n1CN(c1cccc(Br)c1)CN=2 | 7.3% | -4.2% | 15.4% | 25.1µM*
Cc1ccc(CNC(=O)c2ccc(Br)o2)cc1 | 1.6% | -4.4% | 6.1% | -3.8%
O=C(O)c1ccc(Cn2cnc3cccnc32)cc1 | -1.4% | ? | 4.1% | 50.1µM*
O=C(NCC(c1cccs1)N1CCOCC1)c1ccc(Br)o1 (stereo not given) | 8.9% | 0.1% | 11.6% | 25.1µM*
Cc1oc2cc(Br)c(O)c(Br)c2c1-c1ccccc1 | 1.6% | 0.2% | ? | 10µM*
O=C(N(c1ccccc1)c1ccccc1)N(c1ccccc1)c1ccccc1 | 4.7% | -6.6% | 9.1% | 0.7%
O=C(CCl)c1ccc2[nH]c(=O)oc2c1 | 5.6% | -1.0% | -5.8% | 11.2µM*
COc1ccc(-c2cc(C(F)(F)F)nc(SCC(=O)N3CCOCC3)n2)cc1OC | 4.4% | -5.3% | 12.5% | 3.8%
O=C(CN1CCN(S(=O)(=O)c2ccc(Cl)cc2)CC1)c1ccc(O)c(O)c1 | -1.1% | -23.1% | 0.2% | 20µM*
COC(=O)c1c(-c2cccs2)csc1NC(=O)COc1c(C)ccc(C)c1C | . | 4.8% | . | 5.2%
CCSc1ccccc1C(=O)N1CCCC1 | -8.1% | 4.4% | 4.4% | 0.3%
COc1cc(/C=C(\C#N)c2nc3ccccc3[nH]2)ccc1OCc1cccc(C(F)(F)F)c1 | . | 3.9% | . | 2.1%
O=c1c2c3c(sc2nc2n1CCCC2)CCCC3 | -6.8% | -2.6% | 28.2µM* | 1.8%
CCN1CCN(C2=C(NS(=O)(=O)c3ccc(Br)cc3)C(=O)c3ccccc3C2=O)CC1 | -0.1% | -9.8% | -20.6% | 44.7µM*
SMILES | LmPK inhibitor | Tb PYK inh | RE007 growth inh | Sm TGR inh
CC1c2cccn2CCN1S(=O)(=O)c1ccccc1 (stereo not given) | . | -0.3% | -19.3% | 39.8µM*
CCOC(=O)CSc1nc2c(c(-c3ccc(C)o3)c1C#N)CCCC2 | 2.2% | -3.2% | -13.6% | 44.7µM*
COc1ccc(OC)c(/C=N/NC(=O)c2[nH]ncc2Br)c1 | -0.4% | 1.2% | -8.3% | 2.3%
C/C(=C\c1ccc(C)o1)C(=O)c1c(C)cc(C)[nH]c1=O | 2.3%[11.5 µM] | -23.2% | 0.4% | 17.8µM*
N#Cc1c(-c2ccccc2)cc(-c2ccco2)c(C#N)c1N | -6.6% | . | . | 2.82µM*
Cc1c(C(=O)Nc2cccc(C(F)(F)F)c2)sc2nc3n(c(=O)c12)CCCC3 | . | -2.6% | . | -35.8%
CCSc1ccccc1C(=O)n1nnc2ccccc21 | -0.8% | -6.3% | 20.9% | 20µM*
Cn1c2ccccc2c(=O)c2c(=O)n(Cc3ccco3)c(-c3ccc(Cl)cc3Cl)nc21 | 3.9% | . | . | 14.1µM*
O=C(O)CCn1cc(C=C2C(=O)NC(=O)NC2=O)c(-c2ccc(Br)cc2)n1 | -0.5% | 17.8µM* | 3.1% | -0.1%
COc1cccc(NC(=O)/C(C#N)=C/c2c(C)n(Cc3ccccc3)c3ccccc23)c1 | . | -1.7% | . | 4.1%
CS(=O)(=O)c1ccc(C(=O)OCc2nnc(-c3ccccc3)o2)cc1[N+](=O)[O-] | 2.1% | 4.7% | 32.9% | 1.41µM*
CN(Cc1ccncn1)C(=O)CC1C(=O)NCCN1Cc1cccc(Oc2ccccc2)c1 (stereo not given) | 9.9% | -7.4% | 7.7% | 44.7µM*
Cc1cccc(NC(=O)C2C(C(=O)O)C3C=CC2C32CC2)c1C (stereo not given) | 7.6% | -17.4% | 1.5% | 8.9%[11.4 µM]
Cc1cccc(C(O)c2cnc(C)n2Cc2ccccc2)c1 (stereo not given) | . | -1.9% | 11.3% | .
CCN1C(=O)[C@@H]2[C@@H](c3ccc(-c4ccc(Cl)c(Cl)c4)c(OC)c3)N3CCC[C@@]3(C(=O)OC)[C@@H]2C1=O | . | -9.1% | -19.7% | 35.5µM*
Cc1ccc(NC(=O)CSc2nnc(-c3ccco3)o2)cc1 | 1.1% | -14.6% | -4.1% | 79.4µM*
N#C/C(=C1/SCC(c2ccccc2Cl)S1)n1ccnc1 (stereo not given) | . | 2.6% | . | .
CCOC(=O)C1(Cc2ccc(Cl)cc2)CCN(C(C)Cc2ccc(O)c(OC)c2)CC1 (stereo not given) | -1.2% | 2.1% | -4.3% | -32.3%
O=C(O)c1cc(NN=C2c3ccccc3-c3ccccc32)ccc1Cl | 6.8% | -0.9% | 5.2% | ?
COc1ccccc1CN1CC[C@@]2(CCCN(C(C)=O)C2)C1 | . | -5.7% | . | .
COc1cc2c(C(=O)N3CCN(c4ccc(C)cc4)C(C)C3)cn(CC(C)C)c(=O)c2cc1OC (stereo not given) | . | 0.4% | . | -1.1%
Cc1ccc(C(=O)NC(=S)NNS(=O)(=O)c2ccc(C)cc2)cc1 | 9.8% | -13.2% | -14.7% | 22.4µM*
O=c1c2c([N+](=O)[O-])cc([N+](=O)[O-])cc2sn1-c1ccc(Br)cc1 | 0.6% | 3.98µM* | -87.4% | ?
O=C(O)CCn1cc(/C=C/C(=O)c2ccc(Cl)cc2)c(-c2ccc(Br)cc2)n1 | 5.0% | 2.7% | ? | ?
Cc1ccc(-n2c(-c3ccncc3)n[nH]c2=S)cc1C | -2.4% | ? | -0.4% | -4.1%
SMILES | LmPK inhibitor | Tb PYK inh | RE007 growth inh | Sm TGR inh
COc1ccc(Cn2c(-c3ccco3)nc3c(c(=O)c4ccccc4n3C)c2=O)cc1 | -0.4% | -5.6% | 10.9% | 50.1µM*
O=C1CC(NCc2ccc(F)cc2)C(=O)N1c1ccccc1 (stereo not given) | 3.3% | 1.9% | -10.2% | .
COC(=O)c1cc(C)nc(Sc2ccccc2N)n1 | 21.8% | 8.91µM* | -13.1% | 2.5%
COc1ccc([N+](=O)[O-])c(S(=O)(=O)c2ccccc2)n1 | 0.6% | 4.8% | ? | 0.1µM*
CCOc1ccc(N2C(=O)CC(NCCc3ccncc3)C2=O)cc1 (stereo not given) | -1.1% | 3.8% | ? | -26.8%
COc1cc(C(=O)N/N=C/c2coc3ccccc3c2=O)cc(OC)c1OC | -9.1% | -11.5% | -11.4% | 44.7µM*
O=C(c1ccc(CSc2nc3ccncc3n2Cc2ccccc2F)cc1)N1CCCCC1 | . | 5.8% | . | 4.2%
CCOCCCN(Cc1ccco1)S(=O)(=O)c1cc2c(cc1C)NC(=O)CO2 | . | 1.0%[15.4 µM] | . | 0.3%
